A short description of test [1]: resazurin metabolic signal in HepG2 cells – cell-based, resazurin fluorescence, 24 h, PK04 Diversity Set, profiling panel (AID 1172). Particulars: HepG2 viability, higher = more signal.
Test [2] can be described thus: budding yeast growth changes without added modifier – OD600, strain BY4716, 24 h, basal condition, primary screen (AID 1173). The conditions noted are these: S. cerevisiae BY4716 growth, OD600, 24 h; higher = more signal, called active from +8 up or from −8 down.
The nature of test [3]: viability profiling in MM1S myeloma cells – cell-based, resazurin fluorescence, basal, 24 h, PK04 Diversity Set, profiling panel (AID 1174).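 Note: MM1S multiple myeloma cell line.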 The conditions noted are these: higher = more signal, called active from +8 up or from −8 down.
In test [4] the target is Dihydroorotate dehydrogenase (quinone), mitochondrial (Plasmodium falciparum (isolate 3D7)) (UniProt Q08210). Kind of test: inhibition of P. falciparum DHODH – biochemical, C-terminal His tag, absorbance 600 nm, primary screen (AID 1175).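 Note: recombinant parasite enzyme with a five histidine tag at its C terminus.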 The conditions noted are these: PfDHODH enzyme, DCIP absorbance 600 nm; higher = more signal, called active from +8 up or from −8 down.
A short description of test [5]: inhibition of PAO1 biofilm formation – strain PAO1, LB-PBS medium, absorbance 600 nm, primary screen (AID 1176). The conditions noted are these: P. aeruginosa PAO1 growth/biofilm, A600, 12 h; higher = more signal.
The nature of test [6]: growth modulation of vineyard yeast isolate – strain RM11-1a, OD600, basal, 24 h, primary screen (AID 1177).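 Note: cultures grown under basal conditions with no added stressor.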 Particulars: S. cerevisiae RM11-1a growth, OD600, 24 h; higher = more signal, called active from +8 up or from −8 down.
Test [7] can be described thus: growth of efflux-deficient E. coli DRC39 – strain DRC39, OD650, 24 h, E. coli filamentation inducers, primary screen (AID 1178).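 Note: growth measured as culture turbidity by optical density at 650 nm.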 Particulars: E. coli DRC39 acrAB, higher = more signal, called active from +8 up or from −8 down.
Test [8] in a line: growth of efflux-deficient E. coli DRC39 – strain DRC39, OD650, 48 h, E. coli filamentation inducers, primary screen (AID 1179).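 Note: screen aims at cell division blockers that make cells filament.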 The conditions noted are these: E. coli DRC39 delta-acrAB growth, higher = more signal, called active from +8 up or from −8 down.
The nature of test [9]: viability profiling in RPMI8226 myeloma cells – cell-based, resazurin fluorescence, basal, 24 h, PK04 Diversity Set, profiling panel (AID 1180).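 Note: RPMI8826 multiple myeloma cell line at 5000 cells per well.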 The conditions noted are these: higher = more signal.
Test [10] concerns the target E3 ubiquitin-protein ligase XIAP (Homo sapiens) (UniProt P98170). Kind of test: small molecules binding XIAP protein – biophysical, small-molecule microarray, fluorescence 635 nm, primary screen (AID 1181).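 Note: score merges 667 nm emission and signal to noise over triplicate slides.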 Particulars: higher = more signal.
In test [11] the test system is XIP peptide (Xip251-270) binding. Put plainly: XIP fragment 251-270 binding compounds – biochemical, small-molecule microarray, fluorescence 635/667 nm, 0.1 µg/mL protein, primary screen (AID 1182). The conditions noted are these: fluorescent protein binding, 635 nm, higher = more signal, called active from +8 up or from −8 down.
Test [12] concerns XIP peptide (Xip251-270). Put plainly: compounds binding XIP fragment 251-270 – biochemical, small-molecule microarray, fluorescence 635/667 nm, 0.5 µg/mL protein, primary screen (AID 1183). Particulars: fluorescence 635 nm, higher = more signal.
A short description of test [13]: blood-stage malaria parasite viability loss – strain 3D7, DAPI fluorescence, 100 nL, primary screen (AID 1184).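 Note: parasites grown inside human red blood cells in medium with human serum.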 The conditions noted are these: P. falciparum 3D7 growth, 3 d, higher = more signal.
In test [14] the target is Homeobox protein Hox-A13 (Mus musculus) (UniProt Q62424). Kind of test: disruptors of Hoxa13 oligonucleotide interaction – biochemical, fluorescence polarization, labeled oligonucleotide, primary screen (AID 1185). Particulars: Hoxa13:DNA binding, 15 min, higher = more signal, called active from +8 up or from −8 down.
A short description of test [15]: blockers of DNA damage checkpoint Chk1 activation – imaging, HeLa, hydroxyurea, phospho-Chk1 antibody, percent positive cells, primary screen (AID 1186). Particulars: hydroxyurea-induced phospho-Chk1 immunofluorescence imaging, higher = more signal.
A short description of test [16]: blockers of DNA damage checkpoint Chk1 activation – imaging, HeLa, hydroxyurea, phospho-Chk1 nuclear intensity, primary screen (AID 1187). The conditions noted are these: hydroxyurea-induced phospho-Chk1 immunofluorescence imaging, higher = more signal.

Each structure is given as a SMILES string. Active and inactive are the calls of the source. Unless noted, the rule behind the calls is not given here.

Chain of Homeobox protein Hox-A13 (Mus musculus) (Q62424 whole entry, looked up): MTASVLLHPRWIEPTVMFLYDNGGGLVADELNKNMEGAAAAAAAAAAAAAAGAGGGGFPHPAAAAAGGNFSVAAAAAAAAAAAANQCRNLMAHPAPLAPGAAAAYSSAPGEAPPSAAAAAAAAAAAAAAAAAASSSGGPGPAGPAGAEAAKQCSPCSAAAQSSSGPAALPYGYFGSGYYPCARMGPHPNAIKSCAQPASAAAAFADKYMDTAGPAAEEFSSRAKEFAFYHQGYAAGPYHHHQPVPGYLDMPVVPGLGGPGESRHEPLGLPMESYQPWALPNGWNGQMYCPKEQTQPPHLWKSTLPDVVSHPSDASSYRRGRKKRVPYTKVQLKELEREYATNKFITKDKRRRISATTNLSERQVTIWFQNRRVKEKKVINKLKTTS
Chain of Dihydroorotate dehydrogenase (quinone), mitochondrial (Plasmodium falciparum (isolate 3D7)) (Q08210 whole entry, looked up): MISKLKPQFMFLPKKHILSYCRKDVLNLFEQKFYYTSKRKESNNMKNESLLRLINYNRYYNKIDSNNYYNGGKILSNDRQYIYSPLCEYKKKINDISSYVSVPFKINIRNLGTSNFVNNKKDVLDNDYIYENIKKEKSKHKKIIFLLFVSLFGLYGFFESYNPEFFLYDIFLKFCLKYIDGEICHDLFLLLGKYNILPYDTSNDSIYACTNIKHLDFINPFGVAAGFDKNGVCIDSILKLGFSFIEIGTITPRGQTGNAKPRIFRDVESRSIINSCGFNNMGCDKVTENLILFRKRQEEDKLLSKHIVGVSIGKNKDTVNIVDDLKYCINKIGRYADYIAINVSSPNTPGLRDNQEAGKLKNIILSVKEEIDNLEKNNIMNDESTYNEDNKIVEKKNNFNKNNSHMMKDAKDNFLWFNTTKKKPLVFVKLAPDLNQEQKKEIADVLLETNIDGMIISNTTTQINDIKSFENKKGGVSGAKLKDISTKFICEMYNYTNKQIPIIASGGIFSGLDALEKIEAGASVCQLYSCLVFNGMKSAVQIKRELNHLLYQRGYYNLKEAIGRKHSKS
Chain of E3 ubiquitin-protein ligase XIAP (Homo sapiens) (P98170 whole entry, looked up, the tested form may be a part): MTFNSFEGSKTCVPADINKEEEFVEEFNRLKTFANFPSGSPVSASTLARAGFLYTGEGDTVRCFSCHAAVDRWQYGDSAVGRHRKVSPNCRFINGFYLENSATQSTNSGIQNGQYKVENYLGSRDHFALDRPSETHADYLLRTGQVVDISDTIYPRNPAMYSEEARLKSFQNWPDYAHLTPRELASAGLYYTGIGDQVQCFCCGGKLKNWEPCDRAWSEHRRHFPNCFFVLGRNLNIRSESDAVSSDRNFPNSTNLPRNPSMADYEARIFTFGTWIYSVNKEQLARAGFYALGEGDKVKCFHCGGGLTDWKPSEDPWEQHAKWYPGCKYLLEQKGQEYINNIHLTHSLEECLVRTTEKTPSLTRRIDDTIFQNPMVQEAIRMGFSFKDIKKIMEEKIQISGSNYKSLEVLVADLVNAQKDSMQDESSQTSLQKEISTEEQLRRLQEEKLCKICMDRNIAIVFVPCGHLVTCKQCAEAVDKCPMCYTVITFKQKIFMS

With `CC1CC/C=C\[C@H]2OC34C=CCN(Cn5nnc6ccccc65)C(=O)[C@H]3N(CCCCCO)C(=O)[C@@H]4C2C(=O)O1` (some centres undefined), the z-score was 0.786 in [1]; 0.0153 (inactive) in [2]; -0.88 (inactive) in test [3]; 0.193 (inactive) in test [5]; 0.0538 (inactive) in test [6]; 0.67 (inactive) in test [7]. In addition, the z-score in test [8] is 0.434 (inactive); in test [9], 0.796; in test [13], -0.585; in test [14] it was -3.77 (inactive); in test [15] it was -0.749 (inactive); in test [16] it was -0.2 (inactive). Besides, the composite z-score was 0.374 (inactive) in test [4], -0.148 in test [10], -0.369 (inactive) in [11] and -0.745 in [12].

As to `[N-]=[N+]=Nc1ccccc1C[C@]1(C(=O)NCC(O)CO)N=C(c2ccc(OCCCO)cc2)O[C@H]1c1ccccc1` (some centres undefined), the z-score in test [1] is -0.577; in test [2], -1.23 (inactive); in test [3], -0.62 (inactive); in test [5], 1.13 (inactive); in test [6], 2 (inactive); in [7], -0.283 (inactive). Further, the z-score in test [8] is -0.949 (inactive); in test [9], -1; in [13], -1.9; in test [14], -5.96 (inactive); in [15] it was 0.178 (inactive); in [16] it was -0.365 (inactive). For the same molecule, the composite z-score is 0.986 (inactive) in test [4], -0.0525 in [10], 0.474 (inactive) in test [11] and 0.511 in test [12].

On to `CC(C)C(=C=CC[C@H](O)c1ccc(CO)o1)CCO`, for which the z-score was -0.0202 in test [1]; -1.56 (inactive) in test [2]; -0.159 (inactive) in test [3]; 0.0356 (inactive) in test [5]; -0.132 (inactive) in test [6]; -0.706 (inactive) in [7]. Besides, the z-score is -0.741 (inactive) in test [8]; 0.152 in test [9]; 1.27 in [13]; -4.02 (inactive) in test [14]; -0.301 (inactive) in test [15]; -0.0779 (inactive) in [16]. The composite z-score in test [4] is -2.12 (inactive); in [10] it was 0.102; in [11] it was 0.352 (inactive); in test [12] it was 0.792.

On to `C=CCC(OC(C)=O)[C@@H]1[C@@H](N(Cc2cc3ccccc3o2)C(=O)Cc2ccc(OC)cc2)c2cc(OCCCO)ccc2N1C(=O)c1ccc2ccccc2c1` (some centres undefined), for which the z-score in test [1] is -1.5; in [2], -0.256 (inactive); in test [3], -0.0928 (inactive); in [5], -0.227 (inactive); in [6], -0.226 (inactive); in [7], -0.629 (inactive). For the same molecule, the z-score is -1.05 (inactive) in test [8]; -0.516 in [9]; -2.47 in test [13]; -1.6 (inactive) in test [14]; 0.556 (inactive) in [15]; 0.877 (inactive) in test [16]. For the same molecule, the composite z-score in test [4] is 0.164 (inactive); in [10], 0.0374; in [11] it was 0.0999 (inactive); in test [12], 0.167.

`O=C(NC1CC1)[C@@H]1c2ccccc2C(=O)N(C2Cc3ccccc3C2)[C@H]1c1ccc(CO)cc1`: the z-score was 0.21 in test [1]; -0.009 (inactive) in test [2]; 0.475 (inactive) in [3]; 0.196 (inactive) in test [5]; 0.397 (inactive) in test [6]; 0.223 (inactive) in test [7]. Further, the z-score in test [8] is 0.722 (inactive); in test [9], 0.543; in test [13] it was -0.69; in test [14] it was -1.14 (inactive); in test [15], -0.217 (inactive); in [16], 0.0084 (inactive). In addition, the composite z-score in test [4] was -0.0711 (inactive); in test [10], -0.0044; in test [11] it was 0.456 (inactive); in test [12], 0.657.

As for `Cc1ccc(C2C3C(=O)CC4C(=O)N(c5ccccc5)C(=O)C4C3CN2S(=O)(=O)c2ccc(C)cc2)cc1` (centres undefined), the z-score in test [1] is -0.419; in test [2], 1.05 (inactive); in test [3], -0.936 (inactive); in test [5], 0.201 (inactive); in test [6], 1.24 (inactive); in test [7], -0.478 (inactive). Moreover, the z-score in test [8] was 0.384 (inactive); in [9], -0.82; in test [13], 0.395; in [14], -3.61 (inactive); in test [15] it was 0.951 (inactive); in [16] it was 1 (inactive). In addition, the composite z-score in test [4] was -0.274 (inactive); in test [10], -0.173; in [11], 0.053 (inactive); in test [12] it was 0.785.

`CCN(CC)c1ccc(N2CC=CC34O[C@@H]5/C=C\CCC(C)OC(=O)C5[C@H]3C(=O)N(CCCCCO)[C@@H]4C2=O)cc1` (some centres undefined): the z-score in test [1] was 0.18; in test [2], -0.596 (inactive); in test [3] it was 0.603 (inactive); in test [5] it was -0.469 (inactive); in test [6], -0.147 (inactive); in [7], 0.95 (inactive). The z-score is 1.1 (inactive) in test [8]; 0.802 in test [9]; -0.0194 in [13]; -5.39 (inactive) in test [14]; 0.489 (inactive) in test [15]; 0.673 (inactive) in test [16]. Moreover, the composite z-score in test [4] is 0.513 (inactive); in test [10], -0.161; in test [11], -0.474 (inactive); in [12], 0.102.

In the case of `[N-]=[N+]=NCc1ccccc1[C@@H]1OC(c2ccc(OCCCO)cc2)=N[C@]1(CCS(=O)(=O)c1ccccc1)C(=O)N1CCOCC1`, the z-score in test [1] is -0.0512; in test [2], -0.26 (inactive); in test [3], 0.543 (inactive); in [5] it was 0.19 (inactive); in test [6] it was 0.821 (inactive); in test [7], 2.84 (inactive). Besides, the z-score in test [8] is 0.753 (inactive); in [9], 1.05; in test [13] it was -2.36; in test [14], -1.69 (inactive); in test [15], -0.535 (inactive); in test [16], -0.137 (inactive). The composite z-score in [4] is -4.67 (inactive); in test [10] it was 0.0512; in test [11], 1.06 (inactive); in [12] it was 0.712.

As for `CCC(CC)C(O)C1C=CC2C(=O)N(c3ccccc3)C(=O)C2N1Nc1ccccc1` (centres undefined), the z-score in [1] is 1.48; in test [2], -1.61 (inactive); in [3] it was 0.33 (inactive); in test [5], 2.07 (inactive); in test [6] it was -0.166 (inactive); in test [7] it was 0.55 (inactive). Further, the z-score is 0.503 (inactive) in test [8]; 0.0861 in test [9]; 0.0789 in [13]; -3.76 (inactive) in [14]; 0.263 (inactive) in test [15]; 0.0193 (inactive) in test [16]. The composite z-score in [4] was 0.246 (inactive); in test [10], 0.212; in test [11], 0.285 (inactive); in [12], 0.816.

For the origin of these results see PubChem BioAssay.
